# CCHF vOTU inh-1: blocks the CCHF virus ovarian tumor domain protease | CCHFV vOTU protease, Pep-AMC fluorescence | inhibition, % at 11.5 µM | 0.55% of 370,000 active | AID 651958; also: 0% = vehicle wells with enzyme and 100% = no enzyme wells
# Mtb hypoxia inh: Mtb hypoxia fluorescent reporter inhibition; M. tuberculosis hypoxia-regulated fluorescent reporter, fluorescence; fluorescence inhibition, % (test concentration not listed); 0.1% of 300,000 active; in the data active = fluorescence inhibition mostly above about 23%, no sharp cut-off; inactive = mostly below about 17%
# PfHsp40 yeast: restores yeast growth despite PfHsp40 toxicity; S. cerevisiae expressing PfHsp40, growth rescue, ATP luminescence; growth rescue, % at 12.5 µM; 0.68% of 340,000 active; in the data active = growth rescue above about 28%, passing the limit was not always enough;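 also: yeast W303a lacking pdr1 and pdr3 grown in galactose medium; growth measured after three days at 30 °C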
# BH1578 lux ind: induces V. cholerae light production without autoinducers; V. cholerae BH1578 lux reporter, luminescence, 6 h; activation, % at 18.7 µM; 0.16% of 350,000 active; AID 588436; in the data active = activation mostly above about 9.7%, no sharp cut-off
# Sa ugtP lethal: kills S. aureus RN4220 lacking UgtP | S. aureus RN4220 ugtP deletion, OD600 growth, 16 h | 0.54% of 330,000 active | growth inhibition, % (concentration not given with the values) | AID 1259309; in the data active = growth inhibition above about 68%;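 also: plate controls were untreated wells for no effect and antibiotic for full effect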
# Sa RN4220 lethal: S. aureus RN4220 growth inhibition; OD600, 16 h; inhibition, % (test concentration not listed); 0.33% of 330,000 active; in the data active = inhibition above about 85%;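 also: plate controls were untreated cells for no effect and reference antibiotic for full effect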
# CCHF vOTU inh-2: CCHFV vOTU protease inhibition, confirmation | shares compounds with CCHF vOTU inh-1 | Recombinant CCHFV vOTU, Pep-AMC fluorescence | inhibition, % at 11.5 µM | 17% of 1,900 active
# An asterisk follows results filed as active; i = inactive; ? = inconclusive; . = no result given. Sampled rows, rich in hits. Any-hit rate of the full collection: about 1.7%. Rule as the data show it, unless noted: active = inhibition above about 30%; inactive = the rest.
SMILES,CCHF vOTU inh-1,Mtb hypoxia inh,PfHsp40 yeast,BH1578 lux ind,Sa ugtP lethal,Sa RN4220 lethal,CCHF vOTU inh-2
Cc1cc([N+](=O)[O-])c2[nH]c(C(=O)NN=Cc3ccccc3C(=O)O)c(-c3ccccc3)c2c1,.,-1,.,.,-4,21,.
C=CC[C@@H](CC(=O)N(CCO)Cc1ccccc1)C(=O)N[C@@H](COC(=O)[C@H](CC=C)CC(=O)OC(C)(C)C)Cc1c[nH]c2ccccc12,39*,.,8,0,.,.,15
CCC(NC(=O)c1ccc2c(ccn2Cc2cccc(-c3ccc(C(=O)O)cc3)c2)c1)c1ccccc1 (stereo not given),32*,.,.,.,.,.,-2
O=C(O)CSc1cc(NS(=O)(=O)c2cccc([N+](=O)[O-])c2)c2ccccc2c1O,108*,6,96*,0,2,20,99*
O=C(NCc1nc2ccccc2[nH]1)C1=CC(c2csc3ccccc23)CC(OCc2ccc(CO)cc2)O1 (stereo not given),.,20,.,.,13,-2,.
CCCCCCCCN1C(=O)[C@@H](CC(=O)NCCC(C)C)C[C@@]2(C(=O)OC)C1=C[C@H](C(C)C)O[C@@H]2C1CC1,35*,.,.,.,.,.,17
CC(C=Cc1cccs1)=CC(=O)O,.,.,.,.,2,2,.
C=CCC[C@@H](Cc1ccc(F)cc1)C(=O)OC[C@H](Cc1c[nH]c2ccccc12)NC(=O)[C@@H](CC=C)CC(=O)N[C@@H](CO)Cc1ccccc1,17,.,0,-1,.,.,.
CN(Cc1ccccc1)C(=O)c1[nH]cnc1C(=O)NC(CCCCNC(=O)OC(C)(C)C)C(=O)OC(C)(C)C (stereo not given),.,4,.,.,13,8,.
CCN1CCN(c2cc(N3CCN(C(=O)c4ccco4)CC3)c3c4c(onc24)-c2ccccc2C3=O)CC1,.,.,-1,i,.,.,.
COC(=O)C=c1sc(=C(C#N)C(=O)NCc2ccccc2)n(-c2ccccc2)c1=O,.,-2,.,.,-5,-1,.
COc1cc2c(cc1O)[C@@H]1Cc3ccc(OC)c(O)c3CN1CC2,105*,.,0,i,.,.,93*
COc1cc(/C=C2/C(=O)NN(c3ccc(Cl)c(Cl)c3)C2=O)cc([N+](=O)[O-])c1O,38*,-7,2,i,1,0,-10
COc1ccc(C2CC(=O)Oc3cc(OC)c(OC)c(OC)c32)cc1 (stereo not given),11,-4,0,i,8,3,.
CC(C)C[C@@H](CN1CCC[C@@H]1CN1C(=S)NC[C@@H]1Cc1ccccc1)N1C[C@H](Cc2ccc(O)cc2)N(CC2CCCCCC2)C1=S,13,.,.,.,.,.,.
CC(C)CC(NC(=O)C(Cc1ccc(OCc2ccccc2)cc1)NC(=O)OC(C)(C)C)C(N)=O (stereo not given),32*,.,5,-1,0,1,-12
COc1cc(N)c2ncccc2c1OC,40*,24,-1,1,0,1,3
C/C(=N\NC(=O)c1ccccc1-n1cccc1)c1ccccn1,37*,.,.,-1,.,.,-13
COc1cc(/C=C2/NC(=O)N(Cc3ccccc3F)C2=O)cc(OC)c1O,40*,.,0,0,.,.,-12
CC(=O)[C@@H]1[C@@H]2C(=O)N(c3ccc(F)c(Cl)c3)C(=O)[C@@H]2C2c3ccccc3C=CN21 (stereo not given in full),95*,.,.,.,.,.,75*
NC(=O)Cn1cc(C=NNS(=O)(=O)c2ccc(Cl)cc2)c2ccccc21,.,-2,.,.,19,2,.
Cc1cc(OCc2cc(C(=O)N(C)Cc3nonc3C)no2)cc(C)c1Cl,31*,15,6,0,-10,8,1
c1ccc(CNc2nc(-c3ccccc3)nc3ccccc23)cc1,1,0,0,i,-8,-17,.
CC1CCC(=NNc2ccccc2)C(=O)N1 (stereo not given),.,6,.,.,2,3,.
Nn1c(SCc2cccc(Cl)c2)nnc1-c1ccncc1,3,17,7,-1,2,4,.
SMILES,CCHF vOTU inh-1,Mtb hypoxia inh,PfHsp40 yeast,BH1578 lux ind,Sa ugtP lethal,Sa RN4220 lethal,CCHF vOTU inh-2
COC(=O)c1ccccc1NC(=O)c1ccccc1OC,9,.,2,2,-1,6,.
CCOC(=O)C1C2COc3ccc(C)cc3C2N2C(=O)c3ccc(F)cc3NC(=O)[C@@]12C (stereo not given in full),.,17,.,.,8,8,.
CC1Cc2ccccc2N1CC(=O)NC(=O)NC1CCCCC1 (stereo not given),31*,7,1,0,15,9,-13
O=C(Nc1ccccc1C(=O)O)c1ccc(NC(=O)c2ccc(Br)o2)cc1,.,0,?,0,-6,6,.
Cc1ccc(C)c(C(=O)c2c(C)nc3sccn23)c1,15,.,1,-1,0,3,.
CCCCN1C(N)=NCC1Cc1ccccc1 (stereo not given),.,20,.,.,3,6,.
CCC(=O)OCC(=O)C1(OC(=O)CC)C(C)CC2C3C(Cl)CC4=CC(=O)C=C[C@]4(C)C3C(O)C[C@@]21C (stereo not given in full),.,-5,.,.,-7,0,.
O=C1C(=Cc2cn(-c3ccccc3)nc2-c2ccc(OCc3ccc(Cl)cc3)cc2)SC(=S)N1CCS(=O)(=O)O,34*,.,.,0,.,.,25
Cc1nnc(N/N=C/c2cc(C)n(-c3ccc(F)cc3)c2C)n1N,99*,.,0,1,.,.,-9
C[C@@]12C(=O)Nc3ccc(Cl)cc3C(=O)N1C1c3cc(Cl)ccc3OCC1C2c1ccccc1 (stereo not given in full),.,-6,.,.,-7,-6,.
CCN(CC)c1ccc(CNc2nc3ccccc3n2CCN2CCCCC2)cc1,30*,6,0,-1,-3,-1,1
S=c1[nH]nc(-c2cccnc2)n1/N=C/c1ccc(Br)s1,26,.,-1,-1,.,.,.
O=C1CCCC/C1=C\Nc1ccc(O)cc1,35*,3,0,0,-10,-2,2
NC(=O)NN=Cc1sc(=O)n(-c2ccccc2)c1Cl,.,-5,.,.,12,2,.
CC(c1ccco1)N(Cc1ccco1)C(=O)Nc1ccccc1 (stereo not given),34*,-5,0,i,3,5,-20
COc1ccc(CCNC(=O)COC(=O)/C=C/c2ccc(OCC#N)c(OC)c2)cc1OC,9,-4,0,0,5,-1,.
C[C@@H]1CN([C@@H](C)CO)C(=O)CCCn2nncc2CO[C@H]1CN(C)C(=O)Nc1ccccc1C(F)(F)F,30*,.,.,0,.,.,-20
CCc1nn(CC(=O)NCCCN(CC)Cc2ccccc2)c(=O)c2cc3sccc3n12,35*,17,0,i,8,-4,-10
C=CCC[C@H](Cc1ccc(F)cc1)C(=O)OC[C@@H](Cc1c[nH]c2ccccc12)NC(=O)[C@@H](CC=C)CC(=O)N[C@@H](CO)Cc1ccccc1,32*,.,19,4,.,.,11
CC(=O)Nc1ccc(NC(=O)c2cc([N+](=O)[O-])cc([N+](=O)[O-])c2)cc1,-9,6,0,0,11,-3,.
C=CC1c2ccccc2N(S(=O)(=O)c2ccc(C)cc2)C(c2ccc(C(=O)OC)cc2)C1(C#N)C#N (stereo not given),.,10,.,.,-20,11,.
COc1cc(C=c2c3ccccc3n3c2cc(-c2ccccc2)[n+]3C)cc(OC)c1OC,85*,.,1,i,.,.,69*
COc1ccccc1N(/N=C1\Sc2ccccc2C1=O)C(C)=O,32*,.,-1,0,.,.,5

# Screening data: PubChem, several laboratories
